Source: PubChem (National Center for Advancing Translational Sciences (NCATS))
The entries come from a sample that favours hits as a whole.
Shiga toxin inh: blocks Shiga toxin action in Vero cells. Vero cells, Shiga toxin protein synthesis inhibition reporter. inhibition, % at 38.7 µM. 9.2% of 290,000 active. AID 2315; in the data active = inhibition mostly above about 28%, no sharp cut-off; inactive = mostly below about 43%; note: 0% is about no effect
Giardia FBPA inh: inhibitors of Giardia lamblia fructose-1,6-bisphosphate aldolase; 0.71% of 290,000 active; purified Giardia FBPA; Potency, µM (highest dose often 59.6 µM), for the others: at the highest dose activity, negative = inhibition, most hits filed as inhibitors; A8B2U2; AID 2451; note: potency is the fitted concentration of half-maximal effect; % is set by controls: 0 for no effect and ±100 for the full control effect; nearly all actives have a fitted effect of over 55% in size
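40 nM FBPA preincubated 10 min at RT with compound (up to 57.5 uM final), then substrate plus GAPDH/TPI/NAD/arsenate coupling and diaphorase/resazurin added. Fluorescence read after 20 min at RT, 525/598 nm.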
TbPYK inhibitor: blocks Trypanosoma brucei pyruvate kinase | Q57TT1 | TbPYK enzyme, Kinase-Glo Plus ATP luminescence, 45 min | Potency, µM (highest dose often 76.8 µM), for the others: at the top dose activity, negative = inhibition, actives largely listed as inhibitors | 0.12% of 410,000 active; note: potency is the fitted concentration of half-maximal effect; % is set by controls: 0 for no effect and ±100 for the full control effect; nearly all actives have a fitted effect of over 50% in size
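TbPYK + substrate in 50 mM TEA pH 7.2, 100 mM KCl, 10 mM MgCl2, 0.05% BSA, 0.01% Tween-20; cpd pinned; ADP 130 uM final; 45 min RT; Kinase-Glo Plus 10 min; luminescence endpoint.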
CHX counter: counter-screen for Shiga toxin inhibitors: cycloheximide protein synthesis inhibition; cell reporter, cycloheximide protein synthesis inhibition counterscreen; max response, %; 12% of 300,000 active; AID 2314; in the data active = max response mostly above about 13%, no sharp cut-off; inactive = mostly below about 14%; note: read at 38.3 µM for the half of the compounds with a filed dose; 0% is about no effect
Sm TGR block: S. mansoni TGR enzyme inhibition. Q962Y6. purified TGR, DTNB reduction, TNB absorbance 405 nm. Potency, µM (titrated, usually from 114 µM), for inactives: at the top dose activity change, negative = inhibition, hits mostly inhibitors. 3% of 360,000 active; note: potency is the fitted concentration of half-maximal effect; % is set by controls: 0 for no effect and ±100 for the full control effect; nearly all actives have a fitted effect of over 60% in size
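TGR 20 nM + NADPH 100 uM (dispensed conc.), cpd preinc 15 min RT; start with NADPH (500 uM addition) then DTNB (15 mM addition). Kinetic TNB absorbance, 405 nm filter. Four-parameter Hill fit across titration.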
LmPK inhibitor: blocks Leishmania mexicana pyruvate kinase activity. purified LmPK, Kinase-Glo ATP luminescence, 1 h. Potency, µM (doses to about 57.5 µM), for the others: top-dose activity change, negative = inhibition, actives largely listed as inhibitors. 0.37% of 290,000 active. AID 1721; note: potency is the fitted concentration of half-maximal effect; % is set by controls: 0 for no effect and ±100 for the full control effect
Target sequence (Q27686 whole entry, looked up): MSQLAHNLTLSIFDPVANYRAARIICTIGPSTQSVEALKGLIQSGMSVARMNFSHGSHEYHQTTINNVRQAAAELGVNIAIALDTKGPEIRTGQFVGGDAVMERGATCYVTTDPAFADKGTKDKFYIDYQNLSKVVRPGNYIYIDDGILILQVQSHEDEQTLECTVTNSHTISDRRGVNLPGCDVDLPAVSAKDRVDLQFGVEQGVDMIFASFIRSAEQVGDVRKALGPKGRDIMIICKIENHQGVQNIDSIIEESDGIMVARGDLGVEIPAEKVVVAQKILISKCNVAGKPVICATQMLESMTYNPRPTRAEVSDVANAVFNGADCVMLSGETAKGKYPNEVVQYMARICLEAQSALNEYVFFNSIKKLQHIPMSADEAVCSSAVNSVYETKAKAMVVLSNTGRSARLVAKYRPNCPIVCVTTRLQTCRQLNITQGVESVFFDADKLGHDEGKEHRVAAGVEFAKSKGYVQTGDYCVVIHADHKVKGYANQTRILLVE
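Purified LmPK (0.1 nM) with 0.5 mM PEP and 0.1 mM ADP in imidazole buffer pH 7.2 with MgCl2/KCl, 1 h at room temperature. ATP formed was read by luciferase luminescence and normalized to no-enzyme and uninhibited controls.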
* = called active by the depositor; ? = inconclusive; . = not tested or not shown; [ ] = dose if it differs, or a comment. Unless noted, calls come from the whole dose curve; as a rule, active = well fitted curve in the direction sought with a large enough effect; inconclusive = small, poorly fitted or top-dose-only effect, or another doubt; inactive = no such curve, though single readings can be large; an effect the other way counts as inactive or inconclusive.

SMILES	Shiga toxin inh	Giardia FBPA inh	TbPYK inhibitor	CHX counter	Sm TGR block	LmPK inhibitor
COc1cccc([C@@H]2Oc3ccc(Br)cc3C(=O)[C@H]2OC(=O)N[C@H]2CCCc3ccccc32)c1	.	2%	.	.	.	.
Cc1cc(C)nc(SC2=CS(=O)(=O)c3ccccc32)n1	14	-1%	1%	8	-23%	4%
O=C(CSc1nc2ccccc2[nH]1)Nc1ccccc1N1CCOCC1	-8	-6%	-6%	-4	-2%	-4%
CN(C(=O)c1cncc(Br)c1)C1C2CC3CC(C2)CC1C3 (stereo not given)	25	13%	-13%	19*	0%	-5%
COc1cc(OC)cc(C(=O)N[C@H](C(=O)Nc2nc3ccc(S(C)(=O)=O)cc3s2)C(C)C)c1	-1	-16%	-1%	11	-8%	6%
Cc1ccc2nc(NC(=O)Cc3cccs3)sc2c1	125*	0%	-9%	50*	0%	1%
CCOc1ccc(N=c2scc(-c3ccc(OC)cc3)n2CCO)cc1	54	-5%	0%	16*	4%	1%
O=C(COc1ccccc1)Nc1ccc2c(c1)nc1n2CCSC1	146	5%	-10%	24*	-18%	3%
O=C(Nc1ccncc1)c1ccccc1Cl	37*	2%	2%	13	0%	-6%
Cc1nn(Cc2ccc(Cl)c(Cl)c2)c(C)c1NC(=O)c1cc(-c2ccco2)on1	7	-5%	-11%	3	45µM*	5%
O=C(O)c1ccc(NC2=Nc3cccc4cccc2c34)cc1	69*	-27%	-10%	23*	-17%	1%
COc1ccc(/C=N/Nc2nc(=O)[nH]nc2C)cc1OC	66*	?	-7%	33*	-4%	?
COc1ccc(-c2nc(N3CCN(S(=O)(=O)c4ccc(F)cc4)CC3)c3ccccc3n2)cc1	37	.	.	16	.	.
CCOc1ccccc1NC(=O)Nc1ccc2c(c1)CCC2	54*	.	-9%	39*	-1%	-13%
CCC(=O)NC(c1ccco1)c1cc(Cl)c2ccccc2c1O (stereo not given)	.	.	5%	.	?	.
Cc1ccc(C(=O)/C=C/c2ccc(Br)cc2)o1	-7	0%	6%	-2	0%	-3%
O=C1C=C[C@@H](O)[C@@H]2[C@H]3C(=O)N(c4ccc(F)cc4F)C(=O)[C@@H]3CC[C@@H]12	.	0%[12.9 µM]	.	.	.	.
O=C1CCCC2=C1C(c1ccc(O)c(O)c1)c1c(ccc3ncccc13)N2 (stereo not given)	17	6.3µM*	18µM*	19	?	3%
O=C(Cn1c(-c2cncs2)nc2ccccc21)NCCc1ccccc1	13	6%	1%	-3	38%	-8%
Cc1cc(NC(=O)CSc2nc(Cc3ccccc3)c(C)[nH]2)no1	3	-15%	-7%	-5	35µM*	-6%
CC(=O)c1ccc(NC(=O)c2cnsn2)cc1	82*	1%	-10%	31*	19%	-20%
O=C(NC(NNc1ccc([N+](=O)[O-])cc1)(C(F)(F)F)C(F)(F)F)c1ccccc1Cl	-14	-10%	2%	-3	?	-2%
Cc1ccc(CN(C(=O)COc2ccc(C(C)C)cc2)C2CCS(=O)(=O)C2)o1 (stereo not given)	.	.	-7%	.	-26%	.
COCCN(C(=O)c1ccc(OC2CCN(S(=O)(=O)N(C)C)CC2)cc1)C(C)C	18	6%	1%	11*	0%	3%
O=C(N/N=C\c1cccc(Cl)c1)c1ccc(Cn2cc(Br)c([N+](=O)[O-])n2)o1	24*	-6%	3%	8	6%	-4%
SMILES	Shiga toxin inh	Giardia FBPA inh	TbPYK inhibitor	CHX counter	Sm TGR block	LmPK inhibitor
CCN(C(=O)COC(=O)/C=C/c1cnc2ccccc2n1)c1ccccc1	10	-3%	0%	8	-13%	10%
Cc1nc2sc3c(NCc4ccco4)ncnc3c2c2c1COC(C)(C)C2	-3	-1%	3%	-1	?	2%
O=C(COC(=O)CNS(=O)(=O)c1ccc(F)c(F)c1F)NC1CC1	.	.	-10%	.	1%	.
O=C(Cn1nc(C(F)(F)F)c2c1CCC2)Nc1ccc(Cl)cc1	.	.	1%	.	-2%	.
CCCn1nnc(NC(=O)c2cccc(Cl)c2)n1	128	.	0%	35	-12%	-8%
COCC(=O)Nc1nnc(-c2ccc(C(C)(C)C)cc2)s1	91*	1%	3%	52*	.	-4%
Cc1ccc2oc(/N=C(\N)NC(=O)C3CC3)nc2c1	65*	0%	5%	55*	-11%	0%
CCNc1nc(C)cc(COC)c1C#N	-5	5%	-13%	-3	25µM*	0%
O=[N+]([O-])c1cccnc1Oc1ccc(C2SCCS2)cc1	73*	1%	-9%	58*	13%	4%
CC(=O)N1CCC2(CC1)CC(=O)c1cc(OCC(=O)NCc3ccco3)ccc1O2	-8	3%	-11%	-2	25µM*	4%
O=C1CC(c2ccccc2)Cc2[nH]c(=O)c(-c3nc(-c4ccc(Cl)c(Cl)c4)cs3)cc21 (stereo not given)	.	.	3%	.	1%	.
O=C(C=Cc1ccccn1)c1ccccc1	.	.	4%	.	.	.
CC(C)(C)c1ccc(C(=O)Nc2ccc(C(=O)N3CCOCC3)cc2)cc1	8	.	-2%	-2	-27%	0%
O=C(Nc1ccccc1F)Oc1cccc(OC(=O)Nc2ccccc2F)c1	101*	-5%	-9%	45*	13%	?
O=C(Nc1ccccc1)N1CCCC2(CCN(C(=O)c3cccc(F)c3)CC2)C1	.	0%	2%	.	.	.
Cc1ccc(F)c(NC(=O)c2ccc(Cn3cc(Cl)cn3)cc2)c1	37	-2%	2%	39*	.	-11%
O=C1NCCN/C1=C\C(=O)c1ccc(Br)cc1	64*	2%	-2%	45*	-8%	-1%
COc1ccc(NC(=S)Nc2ccc(N)c([N+](=O)[O-])c2)cc1	42	-17%	-5%	21*	-35%	-6%
O=[N+]([O-])c1ccc(CSc2nnc(SCc3ccc(Cl)cc3)s2)cc1	-8	-1%	1%	1	-8%	9%
O=[N+]([O-])c1ccc(C(O)C[n+]2ccccc2)cc1 (stereo not given)	.	8%	-5%	-1	-2%	3%
CCCC/C(=N\NC(=O)c1ccc(Br)o1)c1ccccc1	46*	-1%	-5%	32*	-1%	5%
Cn1cc(Br)c(C(=O)Nc2sc3c(c2C(N)=O)CCC3)n1	52*	-3%	-13%	30*	-23%	1%
O=c1[nH]c(SCc2ccc(Br)cc2)nc2c1CCCC2	.	.	7%	.	-2%	.
O=C(NC(=S)NCCc1ccccn1)c1ccccc1	95*	-13%	-8%	58*	57%	1%
O=S(=O)(Nc1ccc(-c2nc3cccnc3s2)cc1)c1ccccc1F	92*	2%	-6%	50*	2%	-5%
